Measurements as given in PubChem BioAssay AID1159580 (chemical genetic matrix, 2015).
The whole screen tested about 5,500 compounds, of which about 2,000 (36%) were called active. Not shown: some 18% with an inconclusive outcome. Rule as the data show it: active = normalized growth mostly below about 0.91 (no sharp cut-off); inconclusive = no clear call, values can overlap the other calls; inactive = mostly above about 0.92. This is one part of the list.

Experiment: chemical genetic growth profiling, strain panel (AID 1159580);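 also: tested at 20 µM; growth read once vehicle control cultures reached saturation at 30 °C; 1 = growth at the plate median or of vehicle wells; lower values mean less growth of the strain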
Conditions: growth OD

Measured: normalized growth

CC(=O)NO
inactive: S. cerevisiae deletion strains, locus YJL187C, strain SWE1, hits give low values 0.992 | S. cerevisiae deletion strains, locus YJR043C, strain POL32, hits give low values 1.07 | S. cerevisiae deletion strains, locus YJR066W, strain TOR1, hits give low values 0.993 | S. cerevisiae deletion strains, locus YKL009W, strain mrt4, hits give low values 0.989 | S. cerevisiae deletion strains, locus YKL068W, hits give low values 0.995 | S. cerevisiae deletion strains, locus YKL085W, strain MDH1 (second series), hits give low values 0.994 | S. cerevisiae deletion strains, locus YKL085W, strain MDH1, hits give low values 0.994 | S. cerevisiae deletion strains, locus YKL160W, strain elf1, hits give low values 0.961 | S. cerevisiae deletion strains, locus YKL190W, strain CNB1, hits give low values 1 | S. cerevisiae deletion strains, locus YKR001C, strain vps1, hits give low values 1.02 | S. cerevisiae deletion strains, locus YKR026C, strain gcn3, hits give low values 0.98 | S. cerevisiae deletion strains, locus YKR091W, strain srl3, hits give low values 0.985 | S. cerevisiae deletion strains, locus YLL001W, strain dnm1, hits give low values 0.922 | S. cerevisiae deletion strains, locus YLL026W, hits give low values 0.988 | S. cerevisiae deletion strains, locus YLL041C, strain sdh2, hits give low values 0.988 | S. cerevisiae deletion strains, locus YLR027C, strain aat2, hits give low values 0.981 | S. cerevisiae deletion strains, locus YLR039C, strain RIC1, hits give low values 0.711 | S. cerevisiae deletion strains, locus YLR058C, strain SHM2, hits give low values 0.988 | S. cerevisiae deletion strains, locus YLR102C, strain apc9, hits give low values 0.996 | S. cerevisiae deletion strains, locus YLR113W, strain HOG1, hits give low values 0.973 | S. cerevisiae deletion strains, locus YLR221C, strain rsa3, hits give low values 0.922 | S. cerevisiae deletion strains, locus YLR258W, strain gsy2, hits give low values 0.964 | S. cerevisiae deletion strains, locus YLR262C, strain YPT6 (second series), hits give low values 0.986 | S. cerevisiae deletion strains, locus YLR262C, strain YPT6, hits give low values 0.746 | S. cerevisiae deletion strains, locus YLR268W, strain sec22, hits give low values 0.965 | S. cerevisiae deletion strains, locus YLR320W, strain mms22, hits give low values 0.892 | S. cerevisiae deletion strains, locus YLR330W, strain CHS5, hits give low values 0.996 | S. cerevisiae deletion strains, locus YLR342W, strain FKS1 (second series), hits give low values 0.901 | S. cerevisiae deletion strains, locus YLR342W, strain FKS1, hits give low values 0.98 | S. cerevisiae deletion strains, locus YLR357W, strain rsc2, hits give low values 0.971 | S. cerevisiae deletion strains, locus YLR370C, strain arc18, hits give low values 0.949 | S. cerevisiae deletion strains, locus YLR371W, strain rom2, hits give low values 0.987 | S. cerevisiae deletion strains, locus YLR384C, strain iki3, hits give low values 0.983 | S. cerevisiae deletion strains, locus YLR418C, strain cdc73, hits give low values 0.851 | S. cerevisiae deletion strains, locus YML016C, strain PPZ1, hits give low values 0.993 | S. cerevisiae deletion strains, locus YML032C, strain rad52, hits give low values 0.951 | S. cerevisiae deletion strains, locus YML120C, strain ndi1, hits give low values 0.948 | S. cerevisiae deletion strains, locus YML124C, strain tub3, hits give low values 0.995 | S. cerevisiae deletion strains, locus YMR058W, strain fet3, hits give low values 0.988 | S. cerevisiae deletion strains, locus YMR078C, strain ctf18, hits give low values 0.991 | S. cerevisiae deletion strains, locus YMR125W, strain sto1, hits give low values 0.963 | S. cerevisiae deletion strains, locus YMR129W, hits give low values 0.99 | S. cerevisiae deletion strains, locus YMR205C, strain PFK2, hits give low values 0.951 | S. cerevisiae deletion strains, locus YMR223W, strain ubp8, hits give low values 0.968 | S. cerevisiae deletion strains, locus YMR231W, strain pep5, hits give low values 0.987 | S. cerevisiae deletion strains, locus YMR307W, strain GAS1, hits give low values 1.17 | S. cerevisiae deletion strains, locus YNL067W, strain RPL9B, hits give low values 0.949 | S. cerevisiae deletion strains, locus YNL071W, strain lat1, hits give low values 0.976 | S. cerevisiae deletion strains, locus YNL183C, strain NPR1, hits give low values 0.968 | S. cerevisiae deletion strains, locus YNL209W, strain ssb2, hits give low values 0.985 | S. cerevisiae deletion strains, locus YNL233W, strain BNI4, hits give low values 0.939 | S. cerevisiae deletion strains, locus YNL248C, strain rpa49, hits give low values 0.956 | S. cerevisiae deletion strains, locus YNL250W, strain rad50, hits give low values 0.976 | S. cerevisiae deletion strains, locus YNL271C, strain bni1, hits give low values 0.984 | S. cerevisiae deletion strains, locus YNL298W, strain CLA4, hits give low values 0.993 | S. cerevisiae deletion strains, locus YNL307C, strain MCK1, hits give low values 0.978 | S. cerevisiae deletion strains, locus YNL322C, strain KRE1 (second series), hits give low values 0.957 | S. cerevisiae deletion strains, locus YNR049C, strain mso1, hits give low values 0.977 | S. cerevisiae deletion strains, locus YNR052C, strain pop2, hits give low values 0.97 | S. cerevisiae deletion strains, locus YOL012C, strain htz1 0.899 | S. cerevisiae deletion strains, locus YOL147C, strain pex11, hits give low values 0.992 | S. cerevisiae deletion strains, locus YOR001W, strain rrp6, hits give low values 1.01 | S. cerevisiae deletion strains, locus YOR061W, strain CKA2, hits give low values 1 | S. cerevisiae deletion strains, locus YOR069W, strain VPS5, hits give low values 1.01 | S. cerevisiae deletion strains, locus YOR070C, strain gyp1, hits give low values 0.979 | S. cerevisiae deletion strains, locus YOR080W, strain dia2, hits give low values 0.977 | S. cerevisiae deletion strains, locus YOR083W, strain WHI5, hits give low values 0.962 | S. cerevisiae deletion strains, locus YOR106W, strain vam3, hits give low values 0.975 | S. cerevisiae deletion strains, locus YOR136W, strain idh2, hits give low values 0.989 | S. cerevisiae deletion strains, locus YOR144C, strain elg1, hits give low values 0.996 | S. cerevisiae deletion strains, locus YOR184W, strain ser1, hits give low values 0.974 | S. cerevisiae deletion strains, locus YOR231W, strain MKK1, hits give low values 0.992 | S. cerevisiae deletion strains, locus YOR265W, strain rbl2, hits give low values 0.986 | S. cerevisiae deletion strains, locus YOR270C, strain vph1, hits give low values 0.944 | S. cerevisiae deletion strains, locus YOR290C, strain snf2, hits give low values 0.948 | S. cerevisiae deletion strains, locus YOR316C, strain cot1, hits give low values 0.996 | S. cerevisiae deletion strains, locus YPL051W, strain arl3, hits give low values 0.985 | S. cerevisiae deletion strains, locus YPL078C, strain atp4, hits give low values 0.97 | S. cerevisiae deletion strains, locus YPL106C, strain sse1, hits give low values 0.969 | S. cerevisiae deletion strains, locus YPL240C, strain hsp82, hits give low values 0.983 | S. cerevisiae deletion strains, locus YPL256C, strain CLN2, hits give low values 0.994 | S. cerevisiae deletion strains, locus YPR119W, strain clb2, hits give low values 1 | S. cerevisiae deletion strains, locus YPR141C, strain kar3, hits give low values 1 | S. cerevisiae deletion strains, locus YPR163C, strain tif3, hits give low values 0.984 | S. cerevisiae deletion strains, locus YPR167C, strain met16, hits give low values 0.983 | S. cerevisiae deletion strains, strain wtn01, hits give low values 0.969 | S. cerevisiae strains, strain wild type, hits give low values 0.981
